Screening data (PubChem BioAssay)
SMARCA2 act: activators of SMARCA2 function; AID 652017; MG213 cells, MMTV-luciferase reporter, dexamethasone, overnight; 370,000 compounds, 1% hits; activation, % at 9.1 µM; in the data active = activation above about 7.8%;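 also: 0% = vehicle wells and 100% = reference activator wells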
Rtt109 Vps75: C. albicans Rtt109 histone acetyltransferase inhibition; inhibition, % at 34.9 µM; AID 540336; Q5AAJ8; 330,000 compounds, 0.16% hits; purified Rtt109/Vps75, ThioGlo CoA-SH fluorescence, 4 h;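 active = inhibition of at least 50% in every replicate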
Target sequence (Q5AAJ8 whole entry, looked up): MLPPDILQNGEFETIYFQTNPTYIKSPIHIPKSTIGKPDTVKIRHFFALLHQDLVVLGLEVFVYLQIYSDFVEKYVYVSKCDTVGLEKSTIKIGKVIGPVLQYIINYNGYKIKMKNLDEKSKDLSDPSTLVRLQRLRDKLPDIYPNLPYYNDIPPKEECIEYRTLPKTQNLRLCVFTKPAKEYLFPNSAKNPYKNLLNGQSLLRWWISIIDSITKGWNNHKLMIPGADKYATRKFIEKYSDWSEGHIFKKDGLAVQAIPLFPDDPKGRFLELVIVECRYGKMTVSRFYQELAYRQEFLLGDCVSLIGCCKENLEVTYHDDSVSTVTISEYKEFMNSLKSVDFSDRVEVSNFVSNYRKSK
CDK5 inh: CDK5/p35 (human) kinase inhibition; Q00535+Q15078; inhibition, % at 10 µM; AID 488839; Recombinant CDK5/p35, ADP-Glo luminescence, 60 min; 330,000 compounds, 0.01% hits;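 active = highest replicate inhibition of at least 50% and at least 75% of replicates reaching 50%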;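 also: plate controls were DMSO neutral control for no effect and GW8510 at 10 µM for full effect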
esBAF inh: inhibitors of esBAF chromatin remodeling in mouse ES cells. Bmi1-luciferase knock-in reporter, 24 h; 100% = twice the neutral-well signal. reporter increase, % at 12.5 µM. 350,000 compounds, 2% hits; in the data active = activation above about 40%;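 also: 0% = median of the plate's neutral control wells and 100% = double that signal; a rise in the Bmi1 reporter signal indicates esBAF inhibition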
dFosB activator: enhances mouse delta FosB homodimer DNA binding. P13346. purified delta FosB, TAMRA-CDK5 oligo fluorescence polarization; percent of positive-control signal above neutral wells. 340,000 compounds, 0.99% hits. activation, % at 25 µM. AID 493131;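 active = mean activation above about 17%, with every replicate also reaching it, limit read from the data, passing the limit was not always enough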
Dyrk1A ADPGlo: Dyrk1A (rat) kinase inhibition | ADP-Glo luminescence, NFATc1 peptide | 310,000 compounds, 0.43% hits | Q63470 | inhibition, % at 12.5 µM; in the data active = inhibition above about 50%;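 also: plate controls were vehicle with enzyme for no effect and no enzyme for full effect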
SMARCA2 conf: confirmation of SMARCA2 (BRM) function activators | MG213 cells, MMTV-luciferase with dexamethasone, luminescence, overnight; MG213 cells expressing E1A, Rb sequestered; DMSO wells 0%, reference activator 100% | 3,500 compounds, 30% hits | AID 652260 | shares compounds with SMARCA2 act | activation, % at 9.1 µM;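 active = activation above its plate's cutoff, the mean activation of tested wells plus 3 SD, cut at about 7.9% in these data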
GAL4-VP16 Luc: GAL4-VP16 reporter activation counter-screen. shares compounds with SMARCA2 act. HEK293 GAL4-VP16 pG5luc reporter, luciferase luminescence; scaled: DMSO wells 0%, SAHA wells 100%. activation, % at 9.1 µM. 3,500 compounds, 41% hits. AID 686939;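 active = activation above the solvent-only control well mean plus 3 SD, averaged across control plates, cut at about 5.2% in these data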
* hit, by the source's call. Shown are actives, neighbours in structure and some others; about 3.2% of the full set was active somewhere.

Results for O=C1NC[C@H](CCCCN2C[C@H](Cc3ccc(O)cc3)N(CCc3ccc(O)cc3)C(=O)C2=O)N(CC2CCCCC2)C1=O ?
SMARCA2 act: 8.5*; SMARCA2 conf: 0; GAL4-VP16 Luc: 2

Results for O=C(C[C@H]1C=C[C@H](NS(=O)(=O)c2ccc(F)cc2)[C@H](CO)O1)NCCN1CCCCC1 ?
esBAF inh: -2

What do the screens show for `Cc1[nH]ccc2cc3nc4ccccc4c3cc12`?
SMARCA2 act: 18*; esBAF inh: -1; SMARCA2 conf: 76*; GAL4-VP16 Luc: 1

What do the screens show for `CC(=O)c1cccc(-c2ccnc3c2CC(C(=O)NCc2ccc(N4CCN(C)CC4)cc2)O3)c1` (configuration not stated)?
SMARCA2 act: 8.7*; SMARCA2 conf: 3; GAL4-VP16 Luc: 5

Results for CN1CCN(S(=O)(=O)c2ccc3ccccc3c2)CC1 ?
SMARCA2 act: 2; Rtt109 Vps75: 5; CDK5 inh: 1; esBAF inh: -5; dFosB activator: -5; Dyrk1A ADPGlo: -4

Results for CCCn1c(=S)[nH]c2cc(C(=O)NCC3CCCO3)ccc2c1=O (configuration not stated) ?
SMARCA2 act: -5; Rtt109 Vps75: -11; CDK5 inh: -1; esBAF inh: -2; dFosB activator: 3; Dyrk1A ADPGlo: 1

Results for CC(C)N1CCC(N2CCN(Cc3ccc(-c4ccc(Cl)cc4)o3)CC2CCO)CC1 (configuration not stated) ?
SMARCA2 act: 9.9*; Rtt109 Vps75: 2; CDK5 inh: -2; esBAF inh: -4; dFosB activator: -2; Dyrk1A ADPGlo: 25; SMARCA2 conf: 7; GAL4-VP16 Luc: 1

What do the screens show for `CCCC#Cc1cnc2c(c1)C(=O)N([C@@H](C)CO)C[C@H](C)[C@@H](CN(C)C(=O)Cc1cccnc1)O2`?
esBAF inh: -4

How did Nc1ccc2c(c1Cl)C(=O)c1ccc(N)c(Cl)c1C2=O do in these assays?
SMARCA2 act: 10*; Rtt109 Vps75: -1; CDK5 inh: 1; esBAF inh: 41; dFosB activator: -11; Dyrk1A ADPGlo: 10; SMARCA2 conf: 23*; GAL4-VP16 Luc: 5.2*

How did CCc1cnc(N2[C@@H](C#N)[C@H](c3ccc(C#CCC4CCCC4)cc3)[C@@H]2CO)s1 do in these assays?
esBAF inh: 1

Results for O=C(Nc1ccc(N2CCOCC2)nc1)c1ccccc1Cl ?
SMARCA2 act: 9.6*; Rtt109 Vps75: 0; CDK5 inh: -1; esBAF inh: 45*; dFosB activator: -6; SMARCA2 conf: 2; GAL4-VP16 Luc: 2

Results for CC1(C)Cc2c(sc(NC(=O)COc3cccc4ccccc34)c2C#N)C(C)(C)N1 ?
SMARCA2 act: 54*; Rtt109 Vps75: -4; CDK5 inh: 0; esBAF inh: 4; dFosB activator: 15; Dyrk1A ADPGlo: 15; SMARCA2 conf: 41*; GAL4-VP16 Luc: 2

What do the screens show for `O=C(Nc1ccc(Cl)c(Cl)c1)N[C@@H]1CC[C@H](CCNC(=O)c2ccc(F)cc2)O[C@H]1CO`?
esBAF inh: -3

How did CSc1ncccc1C(=O)OCC(=O)NC1CCCC1 do in these assays?
SMARCA2 act: 8.6*; Rtt109 Vps75: -3; CDK5 inh: 1; esBAF inh: 10; dFosB activator: -2; Dyrk1A ADPGlo: 1; SMARCA2 conf: -1; GAL4-VP16 Luc: 0

How did Cc1ccc(OCC(=O)Nc2sc3c(c2C#N)CC(C)(C)NC3(C)C)cc1 do in these assays?
SMARCA2 act: -4; Rtt109 Vps75: 15; CDK5 inh: 0; dFosB activator: -8

How did Cc1cc(C(=O)O)cc(S(=O)(=O)Nc2c(C)nn(C)c2C)c1C do in these assays?
SMARCA2 act: 9.4*; Rtt109 Vps75: -1; CDK5 inh: 1; esBAF inh: 0; dFosB activator: -9; SMARCA2 conf: -2; GAL4-VP16 Luc: 0

What do the screens show for `Cc1ccc(S(=O)(=O)NCC[C@@H]2CC[C@@H](NC(=O)c3ccccn3)[C@@H](CO)O2)cc1`?
esBAF inh: -1

Results for O=C1C(Cl)=C(N2CCOCC2)C(=O)N1c1cccc(C(F)(F)F)c1 ?
SMARCA2 act: 2; Rtt109 Vps75: inconclusive; CDK5 inh: -1; esBAF inh: 9; dFosB activator: -11; Dyrk1A ADPGlo: 10

How did CCOC(=O)/C=C(\C)N1N=C(c2ccccc2)CC1c1ccccc1 (configuration not stated) do in these assays?
SMARCA2 act: 8.3*; Rtt109 Vps75: 7; CDK5 inh: -1; dFosB activator: -2; Dyrk1A ADPGlo: -1; SMARCA2 conf: 3; GAL4-VP16 Luc: 9.2*

How did Cc1cnc(NC(=O)Cc2ccc(S(=O)(=O)N3CCOCC3)s2)s1 do in these assays?
SMARCA2 act: 0; Rtt109 Vps75: 4; CDK5 inh: 1; dFosB activator: -14; Dyrk1A ADPGlo: -1

Results for C[C@@H]1CN([C@H](C)CO)C(=O)c2cccc(NS(=O)(=O)c3ccccc3)c2O[C@@H]1CN(C)S(=O)(=O)c1ccc(F)cc1 ?
esBAF inh: -3

What do the screens show for `Cc1ccc(CSc2nc3c(c(N(C)C)n2)CCCC3)cc1`?
SMARCA2 act: -1; Rtt109 Vps75: 11; CDK5 inh: 0; esBAF inh: -2; dFosB activator: -4; Dyrk1A ADPGlo: 0

What do the screens show for `Cc1c(C2(O)CCCCC2)[nH]c2ccc(C(F)(F)F)cc12`?
SMARCA2 act: -1; Rtt109 Vps75: 1; CDK5 inh: -2; esBAF inh: 39; dFosB activator: -2; Dyrk1A ADPGlo: -2

How did CCc1ccccc1NC(=O)C1CCC(=O)N(c2ccc(OC)cc2)C1c1ccc(OC)cc1 (configuration not stated) do in these assays?
SMARCA2 act: 9.6*; SMARCA2 conf: -1; GAL4-VP16 Luc: 0

What do the screens show for `COc1ccccc1NC(=S)N(CCCN(C)C)Cc1cc2cc3c(cc2[nH]c1=O)OCO3`?
SMARCA2 act: 8.0*; Rtt109 Vps75: 5; CDK5 inh: -3; dFosB activator: 3; Dyrk1A ADPGlo: -7; SMARCA2 conf: -1; GAL4-VP16 Luc: 0

How did COc1cccc(CNC(=O)[C@H]2[C@H](CO)[C@H]3Cn4c(ccc(-c5cncnc5)c4=O)[C@@H]2N3C(C)=O)c1 do in these assays?
esBAF inh: 3
